Only some compounds are listed: those with a hit (about 1.3% of all), similar ones and a draw of the others.
NCOA3 inh – inhibits human SRC3 coactivator | Q9Y6Q9 | HEK293 GAL4-SRC3 luciferase reporter, luminescence | inhibition, % at 3.6 µM | 360,000 compounds, 0.17% hits;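 active means inhibition above a per-campaign cutoff, the mean of all compounds plus 3 SD, cut at about 60% in these data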;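 further: 0% = DMSO-treated cells and 100% = gossypol-treated cells at 36 µM; higher means less SRC3-driven luciferase light from the GAL4 reporter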
SRC2 inh – inhibits human steroid receptor coactivator 2; Q15596; HEK293 GAL4-SRC2 luciferase reporter, luminescence; inhibition, % at 9 µM; 370,000 compounds, 0.17% hits;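 active means inhibition above the mean inhibition of all tested compounds plus 3 SD, set per campaign, cut at about 52% in these data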;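 further: 0% = DMSO treated cells and 100% = cells given Gossypol at 36 µM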
NR2F2 inh – blocks human COUP-TFII nuclear receptor; HEK293T NGFI-A luciferase reporter, luminescence; P24468; inhibition, % at 8.6 µM; 370,000 compounds, 0.7% hits; AID 686940;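 active means inhibition above a per-plate cutoff, mean inhibition of test wells between control levels plus 3 SD, cut at about 38% in these data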;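 further: cells cotransfected with COUP-TFII expression vector driving the NGFI-A reporter; 0% = median of COUP-TF2 test wells and 100% = reporter-only cells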
SRC1 inh – inhibitors of human steroid receptor coactivator 1 (SRC1) | HEK293 GAL4-SRC1 luciferase reporter, luminescence | 360,000 compounds, 0.12% hits | Q15788 | inhibition, % at 3.6 µM | AID 588354;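 active means inhibition above the campaign mean plus 3 SD, with each screening campaign given its own cutoff, cut at about 60% in these data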;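 further: 0% = DMSO treated cells and 100% = gossypol at 36 µM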
Gli-Sufu block – antagonists of Gli-Sufu signaling; Sufu-KO-LIGHT fibroblasts, Gli luciferase reporter luminescence; inhibition, % at 5 µM; 340,000 compounds, 0.74% hits; AID 588413;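 active means inhibition above about 55%, limit read from the data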;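 further: 0% = DMSO-treated cells and 100% = wells with medium but no cells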
NR5A2 inv ag – inverse agonists of human LRH-1 (NR5A2); inhibition, % at 3.6 µM; 360,000 compounds, 0.13% hits; HEK293T StAR-luciferase reporter, LRH-1 transfected, 24 h;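 active means inhibition above the mean inhibition of all tested compounds plus 3 SD, cut at about 73% in these data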;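 further: 0% = DMSO wells and 100% = reporter-only cells lacking LRH-1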
Gli-Sufu confirm – Gli-SUFU antagonism confirmation, single concentration | shares compounds with Gli-Sufu block | Sufu-KO-LIGHT cells, Gli luciferase reporter, luminescence | inhibition, % at 5 µM | 2,500 compounds, 40% hits | AID 602428;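 active means mean inhibition at 5 µM reaching about 45%, limit read from the data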;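 further: plate controls were DMSO-treated cells for no effect and wells lacking cells for full effect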
Gli cytotox – cytotoxicity counter-screen for Gli-SUFU antagonists; shares compounds with Gli-Sufu block; Sufu-KO-LIGHT cells cytotoxicity, ATP luminescence; cytotoxicity, % at 5 µM; 2,500 compounds, 32% hits; AID 651994;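 active means mean cytotoxicity at 5 µM above about 25%, limit read from the data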;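 further: cells exposed to compound overnight for roughly 16 to 18 hours; plate controls were DMSO wells with cells for no effect and medium without cells for full effect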
Wnt3a counter – inhibits Wnt3a reporter, counter-screen for Gli-SUFU antagonists; shares compounds with Gli-Sufu block; Wnt-LIGHT cells, Wnt3a-driven luciferase reporter, luminescence; 2,500 compounds, 20% hits; AID 651995; inhibition, % at 6.25 µM;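 active means mean inhibition above about 25%, limit read from the data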
* hit, by the source's call.

For Cc1ccc2nc(-c3ccc(NC(=O)CSc4nnc(-c5ccccc5)n4Cc4ccco4)cc3)sc2c1 the results were SRC2 inh -35 and NR2F2 inh -21.
For CC(C)(C)CC(=O)Nc1cc(S(=O)(=O)N2CCCCCC2)ccc1Cl the results were NCOA3 inh 2, SRC2 inh 16, NR2F2 inh 0, SRC1 inh -4, Gli-Sufu block 60*, NR5A2 inv ag 5, Gli-Sufu confirm 17, Gli cytotox 5 and Wnt3a counter -20.
`CC1Sc2n(c3ccccc3[n+]2C)N=C1c1ccccc1` (stereo not drawn) gave NCOA3 inh 18, SRC2 inh 25, NR2F2 inh 30, SRC1 inh 31, Gli-Sufu block 59*, NR5A2 inv ag 32, Gli-Sufu confirm 75*, Gli cytotox 27* and Wnt3a counter 12.
`COc1ccc2c(c1)CCCC21SC(NC(C)=O)=NN1C(C)=O` (stereo not drawn) gave NCOA3 inh 17, SRC2 inh -4, NR2F2 inh 11, SRC1 inh -51, Gli-Sufu block 51, NR5A2 inv ag 1, Gli-Sufu confirm 26, Gli cytotox 15 and Wnt3a counter 10.
Screening CCCn1c2c(c(=N)c3c1CCC3)CCC2 returned NCOA3 inh 22, SRC2 inh 7, NR2F2 inh 22, SRC1 inh -10, Gli-Sufu block 21 and NR5A2 inv ag 13.
Screening CCCCNC(=O)C1CCN(S(=O)(=O)c2ccc3c(c2)CC(C)N3C(=O)C2CC2)CC1 (stereo not drawn) returned NCOA3 inh 1, SRC2 inh -2, NR2F2 inh -11, SRC1 inh -23, Gli-Sufu block 94*, NR5A2 inv ag 0, Gli-Sufu confirm 16, Gli cytotox 6 and Wnt3a counter -16.
Cc1occc1-c1nnc(SCC(=O)N[C@@H]2CCc3ccccc32)n1-c1ccccc1 was read as SRC2 inh 24 and NR2F2 inh 11.
Screening CC(=O)c1cn(CC(=O)Nc2cccc(C)c2C)c2ccccc12 returned NCOA3 inh 19, SRC2 inh 14, NR2F2 inh 23, SRC1 inh 25, Gli-Sufu block 14 and NR5A2 inv ag 21.
For Cc1cc(C)cc(OCC(O)CN2CCN(Cc3ccc4c(c3)OCO4)CC2)c1 (stereo not drawn) the results were NCOA3 inh 12, SRC2 inh 12, NR2F2 inh 26, SRC1 inh -47, Gli-Sufu block 64*, NR5A2 inv ag 3, Gli-Sufu confirm 27, Gli cytotox 10 and Wnt3a counter -50.
For O=C(/C=C/NNC(=O)c1ccccc1)c1ccc([N+](=O)[O-])cc1 the results were NCOA3 inh -2, SRC2 inh -53, NR2F2 inh -15, SRC1 inh -13, Gli-Sufu block 73*, NR5A2 inv ag -67, Gli-Sufu confirm 34, Gli cytotox 28* and Wnt3a counter 23.
For O=C(N/N=C/c1c[nH]c2ccccc12)c1ccn(Cc2ccc(Cl)cc2Cl)n1 the results were NCOA3 inh -3, SRC2 inh 7, NR2F2 inh 4, SRC1 inh -3, Gli-Sufu block 12 and NR5A2 inv ag 20.
`Cc1ccc(S(=O)(=O)N2CCC(=O)N(CCOCc3ccccc3)CC2)cc1` gave NCOA3 inh -5, SRC2 inh 2, NR2F2 inh -3, SRC1 inh -9, Gli-Sufu block 0 and NR5A2 inv ag 20.
Screening CN1CCCCC(NC(=O)c2ccc3ccccc3c2)C1=O (stereo not drawn) returned SRC2 inh -63 and NR2F2 inh -13.
Screening COc1ccc(OCC(O)Cn2c(=N)n(CCN3CCOCC3)c3ccccc32)cc1 (stereo not drawn) returned NCOA3 inh 16, SRC2 inh 6, NR2F2 inh -20, SRC1 inh -11, Gli-Sufu block 63*, NR5A2 inv ag 14, Gli-Sufu confirm 18, Gli cytotox 17 and Wnt3a counter -19.
`CC(C(=O)c1ccc(-c2ccccc2)cc1)[n+]1ccccc1` (stereo not drawn) gave NCOA3 inh 45, SRC2 inh -7, NR2F2 inh 16, SRC1 inh 17, Gli-Sufu block 46 and NR5A2 inv ag 18.
For Cc1ccc(S(=O)(=O)N(C)C)cc1NC(=S)NC(=O)C12CC3CC(CC(C3)C1)C2 the results were NCOA3 inh 14, SRC2 inh -1, NR2F2 inh -5, SRC1 inh -31, Gli-Sufu block 66* and NR5A2 inv ag 9.
Cc1c(Cl)cccc1NC(=O)CCN1CCC(C(N)=O)CC1 was read as NCOA3 inh -2, SRC2 inh 7, NR2F2 inh -11, SRC1 inh 12, Gli-Sufu block 57*, NR5A2 inv ag -11, Gli-Sufu confirm 21, Gli cytotox 3 and Wnt3a counter 19.
CCOC(=O)[C@]12CCCCC/C=C\1N(CCc1ccc(Cl)cc1)C(=O)[C@H]2CC(=O)NCCc1ccccc1OC was read as SRC2 inh 12 and NR2F2 inh 13.
O=C(Nc1ccc(S(=O)(=O)N2CCN(Cc3ccccc3)CC2)cc1)c1cnccn1 was read as NCOA3 inh 11, SRC2 inh 9, NR2F2 inh 15, SRC1 inh 21, Gli-Sufu block 58*, NR5A2 inv ag 25, Gli-Sufu confirm 60*, Gli cytotox 33* and Wnt3a counter 29*.
CN(c1ccccc1C(N)=O)S(=O)(=O)c1ccccc1 was read as NCOA3 inh 13, SRC2 inh 0, NR2F2 inh 12, SRC1 inh -17, Gli-Sufu block 52, NR5A2 inv ag 5, Gli-Sufu confirm 12, Gli cytotox 9 and Wnt3a counter 19.
`COC(=O)[C@]12C[C@H](CC(=O)NCc3cccc4ccccc34)C(=O)N(CCc3ccc(OC)c(OC)c3)C1=C[C@H](C(C)C)O[C@@H]2C1CC1` gave SRC2 inh 1 and NR2F2 inh 14.
CC1(C)N=C(N)N=C(N)N1c1cc(Cl)ccc1Cl was read as NCOA3 inh -4, SRC2 inh -1, NR2F2 inh -6, SRC1 inh -5 and NR5A2 inv ag 13.
Screening C=CCN1C(=O)[C@@H](CC(=O)N2CCN(C(=O)OCC)CC2)[C@]2(C(=O)OC)CCCCC=C12 returned SRC2 inh 23 and NR2F2 inh -2.
Screening CC(=O)N1CCCN(S(=O)(=O)c2ccc3c(c2)n(C)c(=O)c(=O)n3C)CC1 returned SRC2 inh 17 and NR2F2 inh -29.
